ADAM17 inh: inhibits human ADAM17; P78536; recombinant ADAM17, EDANS/DABCYL FRET peptide cleavage; inhibition, % at 6.95 µM; 370,000 tested, 0.83% active;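 active = inhibition above the mean of compounds lying between control limits plus 3 SD, set per campaign, cut at about 8.5% in these data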;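 also: 0% = DMSO-only wells as the low control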
Rce1 inhib: inhibitors of yeast Ras-converting enzyme | AID 2563 | Q03530 | calls only | yeast membranes, quenched prenylated peptide cleavage fluorescence | 290,000 tested, 0.27% active;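 active = fall in fluorescence gain of 50% or more versus controls, with final raw signal at or below 3038400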;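 also: plate controls were neutral control wells for no effect and wells lacking membranes for full effect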
PLCb3 inh: blocks human PLC-beta3 enzyme activity. Q01970. Purified PLC-beta3, fluorogenic substrate, fluorescence. inhibition, % at 12.2 µM. 370,000 tested, 0.18% active; in the data active = inhibition above about 11%;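 also: 0% = median of compound wells on plate and 100% = full blocker control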
ADAM10 inh: inhibits human ADAM10. O14672. recombinant ADAM10, EDANS/DABCYL FRET peptide cleavage, 3 h. inhibition, % at 7 µM. 370,000 tested, 0.62% active;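 active = inhibition above a per-campaign cutoff equal to the mean of compounds falling between control-based bounds plus 3 SD, cut at about 20% in these data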;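 also: 0% = DMSO wells while the 100% control is not disclosed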
PLCg1 inh: blocks human PLC-gamma1 enzyme activity. inhibition, % at 12.2 µM. purified PLC-gamma1, fluorogenic substrate, fluorescence. P19174. 370,000 tested, 0.84% active; in the data active = inhibition above about 9.5%
Target sequence (P19174 whole entry, looked up): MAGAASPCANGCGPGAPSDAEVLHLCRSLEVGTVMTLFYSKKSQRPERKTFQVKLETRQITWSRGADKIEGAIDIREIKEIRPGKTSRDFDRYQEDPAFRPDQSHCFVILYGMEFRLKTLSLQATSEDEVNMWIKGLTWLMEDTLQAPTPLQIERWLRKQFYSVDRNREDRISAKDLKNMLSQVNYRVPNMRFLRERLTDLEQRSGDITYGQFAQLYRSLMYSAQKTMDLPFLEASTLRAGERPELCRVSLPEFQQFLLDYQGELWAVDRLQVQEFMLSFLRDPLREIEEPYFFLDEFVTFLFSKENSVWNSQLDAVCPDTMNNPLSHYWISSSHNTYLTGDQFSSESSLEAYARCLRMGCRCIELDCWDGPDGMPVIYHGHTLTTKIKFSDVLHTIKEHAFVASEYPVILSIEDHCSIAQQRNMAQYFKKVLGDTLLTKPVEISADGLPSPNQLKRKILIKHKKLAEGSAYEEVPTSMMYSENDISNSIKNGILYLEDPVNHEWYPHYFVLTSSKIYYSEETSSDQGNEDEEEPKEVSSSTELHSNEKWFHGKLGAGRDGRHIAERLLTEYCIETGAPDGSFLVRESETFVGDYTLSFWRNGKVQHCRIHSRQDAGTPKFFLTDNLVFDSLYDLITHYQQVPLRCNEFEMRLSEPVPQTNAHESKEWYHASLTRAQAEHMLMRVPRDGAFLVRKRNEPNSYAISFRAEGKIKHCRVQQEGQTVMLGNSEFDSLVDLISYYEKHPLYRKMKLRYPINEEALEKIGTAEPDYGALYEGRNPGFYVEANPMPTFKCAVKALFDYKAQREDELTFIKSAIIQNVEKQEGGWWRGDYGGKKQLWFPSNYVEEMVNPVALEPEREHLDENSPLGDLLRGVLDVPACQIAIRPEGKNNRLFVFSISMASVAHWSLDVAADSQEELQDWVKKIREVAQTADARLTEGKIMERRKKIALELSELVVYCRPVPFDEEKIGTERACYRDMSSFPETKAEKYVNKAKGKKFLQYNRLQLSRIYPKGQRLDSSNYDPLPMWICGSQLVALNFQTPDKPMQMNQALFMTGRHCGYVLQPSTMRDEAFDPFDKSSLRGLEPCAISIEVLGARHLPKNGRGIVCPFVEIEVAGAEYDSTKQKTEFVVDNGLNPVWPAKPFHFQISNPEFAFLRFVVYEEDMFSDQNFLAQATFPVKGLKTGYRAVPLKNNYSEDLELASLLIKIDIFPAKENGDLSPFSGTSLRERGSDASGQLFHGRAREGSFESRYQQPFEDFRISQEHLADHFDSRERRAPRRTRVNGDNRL
ADAM10 confirm: confirmation of inhibitors of human ADAM10; inhibition, % at 6.95 µM; AID 743208; 2,100 tested, 1% active; shares compounds with ADAM10 inh; ADAM10 QFRET peptide cleavage, EDANS fluorescence;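 active = inhibition above about 20% chosen separately for each screening run, limit read from the data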;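 also: 0% = DMSO wells and 100% = marimastat wells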
ADAM17 counter: inhibits human ADAM17 in ADAM10 exosite counter-screen | inhibition, % at 6.95 µM | ADAM17 QFRET peptide cleavage, EDANS fluorescence | 2,100 tested, 0.5% active | shares compounds with ADAM10 inh;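 active = mean triplicate inhibition above the solvent-only control wells' mean plus 3 SD, cut at about 12% in these data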;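 also: 0% = DMSO wells and 100% = marimastat wells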
ADAM10 counter: ADAM10 inhibition, counter-screen for ADAM17 exosite hits | inhibition, % at 6.95 µM | shares compounds with ADAM17 inh | AID 743256 | 2,900 tested, 47% active | recombinant ADAM10, EDANS/DABCYL FRET peptide cleavage, 3 h;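 active = mean inhibition over the triplicate runs exceeds the activity threshold set in the earlier primary screen, cut at about 20% in these data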;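 also: 0% = DMSO wells and 100% = marimastat wells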
ADAM17 confirm: confirmation of inhibitors of human ADAM17; inhibition, % at 6.95 µM; recombinant ADAM17, EDANS/DABCYL QFRET peptide cleavage; 2,900 tested, 65% active; shares compounds with ADAM17 inh;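 active = mean inhibition across replicates above the hit cutoff set in the primary screen, cut at about 8.5% in these data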;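 also: 0% = DMSO wells and 100% = marimastat wells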
Numbers without * were called inactive; i = inactive; . = not tested or not shown. A selection: hits, their analogues and other compounds. The true share with any hit is near 2.1%.

SMILES | ADAM17 inh | Rce1 inhib | PLCb3 inh | ADAM10 inh | PLCg1 inh | ADAM10 confirm | ADAM17 counter | ADAM10 counter | ADAM17 confirm
O=C(Nc1nc2ccccc2s1)C1CCCN1S(=O)(=O)c1ccc(Cl)cc1 (configuration not stated) | 11* | i | 10 | 30* | 5 | 2 | 0 | 33* | 17*
CO/N=C(/CN1CCCCC1)c1ccc(Cl)cc1 | 1 | i | 6 | 7 | 2 | . | . | . | .
COc1ccccc1NC(=O)c1ccc(S(=O)(=O)N2CCCC2)cc1 | -2 | i | 2 | 1 | 3 | . | . | . | .
COC(=O)C1=C(C)N(Cc2cccc(C(F)(F)F)c2)C(=NCc2cc(OC)c(OC)c(OC)c2)NC1c1ccccc1 (configuration not stated) | 2 | . | -2 | 4 | 2 | . | . | . | .
CCN(c1ccc(NS(=O)(=O)c2cc(Cl)ccc2Cl)cc1)C(C)C | 11* | i | -5 | 24* | -1 | 2 | 1 | 13 | 10.0*
COc1ccccc1/C=N/NC(=O)CC(=O)NCCc1ccccc1 | -1 | i | -5 | 1 | -3 | . | . | . | .
COc1ccc(C(=O)Nc2ccc(S(=O)(=O)N3CCCC3)cc2)cc1 | 2 | i | 0 | -8 | -1 | . | . | . | .
CC(C)(C)OC(=O)N1CCC(NC(=O)c2nc[nH]c2C(=O)NCC(=O)OCc2ccccc2)CC1 | 8.7* | i | 5 | 23* | 2 | -2 | 0 | 8 | 2
O=C(Oc1ccc(/C=N/NC(=O)c2ccccc2O)cc1)c1ccccc1 | -5 | i | -19 | 5 | -16 | . | . | . | .
CCOC(=O)c1ccc(N/C(=N\S(=O)(=O)c2ccc(F)cc2F)c2ccccc2)cc1 | 12* | i | 4 | 30* | 3 | 3 | 1 | 27* | 18*
CC(C)=C[C@H]1C[C@H](C)[C@H]2CC[C@H](C)c3c(O[C@@H]4OC[C@@H](O)[C@H](O)C4O)c(O)c(C)c1c32 (some centres not stated) | 21* | . | 5 | 30* | 3 | 6 | 3 | 15 | 9.1*
CC(C)C[C@H](NC(=O)c1nc[nH]c1C(=O)NCC(=O)OC(C)(C)C)C(=O)OC(C)(C)C | 13* | i | 2 | 26* | 1 | 1 | 0 | 30* | 15*
COc1cccc(-c2ccc3c(c2)[C@@H]2C[C@H]4[C@@H](CN2CC3)[C@H](C)ON4C)c1 | -8 | . | -7 | -21 | -5 | . | . | . | .
C[C@@H]1CCCCO[C@H](CN(C)S(=O)(=O)c2ccc(F)cc2)[C@@H](C)CN([C@H](C)CO)C(=O)c2cc(NC(=O)Nc3ccc(C(F)(F)F)cc3)ccc2O1 | 8.7* | . | -1 | 27* | -2 | 16 | 4 | 45* | 24*
CC(C)C[C@H](NC(=O)c1[nH]cnc1C(=O)N[C@@H](C)C(=O)OCc1ccccc1)C(=O)OC(C)(C)C | 14* | i | 5 | 29* | 2 | 4 | 2 | 39* | 21*
CC(O)(c1ccc(F)c(F)c1)c1nc(-c2ccc3ccccc3c2)cs1 (configuration not stated) | 22* | . | -1 | 44* | 5 | 7 | 3 | 17 | 9.4*
Cc1ccc(S(=O)(=O)N2CCN(CC(=O)N/N=C\C(Cl)=C\c3ccccc3)CC2)cc1 | -1 | i | 3 | 4 | 1 | . | . | . | .
Cc1cc(NC(=O)COC(=O)c2cccc(S(=O)(=O)N3CCOCC3)c2)no1 | -1 | i | 4 | 2 | 4 | . | . | . | .
COc1ccc([C@@H]2CC=C(C(=O)O)[C@H](c3ccc(C)cc3)N2S(=O)(=O)c2ccccc2C)cc1 | -3 | . | -1 | -4 | 0 | . | . | . | .
NC(=S)N=Nc1c(O)n(Cc2ccc(Br)cc2)c2ccccc12 | 4 | i | -5 | -7 | 5 | . | . | . | .
CCCCCCCCNS(=O)(=O)/C=C/c1ccccc1CNC(=O)OC(C)(C)C | 11* | . | -8 | 21* | -6 | 12 | 3 | 31* | 15*
CCCS(=O)(=O)NC(=O)C1(C)CCN(C(=O)c2snnc2C)C1 (configuration not stated) | -2 | . | 10 | -6 | -1 | . | . | . | .
CCOc1cc(S(=O)(=O)Nc2cc(C)cc(C)c2)ccc1Cl | 20* | i | 4 | 36* | 8 | 3 | 1 | 27* | 15*
COc1ccc(S(=O)(=O)N(C)C[C@@H]2OCCCC[C@H](C)Oc3ccc(NC(=O)Nc4ccc(C(F)(F)F)cc4)cc3C(=O)N([C@H](C)CO)C[C@H]2C)cc1 | 13* | . | 1 | 34* | 2 | 14 | 5 | 46* | 24*
CC(C)C(=O)NC(=S)/C=C1/N(C)c2ccccc2C1(C)C | -6 | . | -12 | -5 | -7 | . | . | . | .
SMILES | ADAM17 inh | Rce1 inhib | PLCb3 inh | ADAM10 inh | PLCg1 inh | ADAM10 confirm | ADAM17 counter | ADAM10 counter | ADAM17 confirm
COc1ccccc1S(=O)(=O)N(C)C[C@@H]1Oc2cc(C#CCC(C)C)ccc2S(=O)(=O)N([C@H](C)CO)C[C@@H]1C | 11* | . | 0 | 26* | -1 | 8 | 3 | 46* | 26*
NC(=S)N=Nc1c(O)n(CCCl)c2ccc(Br)cc12 | -3 | i | 3 | 0 | 8 | . | . | . | .
COc1ccc(CCNc2oc(COc3ccccc3F)nc2C#N)cc1OC | 2 | . | 1 | 10 | 0 | . | . | . | .
Cc1ccc(Nc2nnc(SCC(=O)c3ccc(Br)s3)s2)c(C)c1 | 8.7* | i | 2 | 24* | 1 | 5 | 2 | 13 | 9.9*
CC(C)(C)OC(=O)N1CCC[C@@H]1C(=O)N1CCC[C@H]1C(=O)NCc1ccccc1 | -2 | . | 3 | 3 | 0 | . | . | . | .
CC(C)Oc1ccc(CNC(=O)CC(c2ccccc2)c2cc(Cl)ccc2O)cc1 (configuration not stated) | 16* | i | -9 | 25* | 4 | 8 | 3 | 33* | 16*
O=C(COC(=O)c1cccc(S(=O)(=O)N2CCOCC2)c1)Nc1nc(-c2ccccc2Cl)cs1 | 16* | . | 10 | 37* | 8 | 10 | 4 | 35* | 17*
CC(O)(c1ccccc1)c1nc(-c2cc3ccccc3o2)cs1 (configuration not stated) | 8.7* | . | 2 | 26* | -1 | 13 | 4 | 30* | 15*

Assay outcomes as filed in PubChem.
